Broadly, the inhibition is the change of the read-out against control, counted positive when it falls.

Among all 220,000 compounds or so, about 1,500 (0.68%) were called active. The entries come from a sample that favours actives as a whole. Values without a mark were called inactive.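 Rule for the calls: active = Hck-Nef kinase inhibition above about 50% (limit read from the data); inactive = inhibition below that limit.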

The assay deals with Tyrosine-protein kinase HCK (Homo sapiens) (UniProt P08631). As to the kind of experiment: Hck:Nef complex kinase activity blockers – biochemical, Z-Lyte FRET, 384-well, Hck-YEEI, primary screen (AID 463187).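 Note: 0% = DMSO with Hck plus Nef and 100% = Hck alone without Nef.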 To be noted: Recombinant Hck-YEEI plus Nef, Z-Lyte FRET kinase assay; at 20 µM; hits give high values.
Sequence of Tyrosine-protein kinase HCK (Homo sapiens) (P08631 whole entry, looked up): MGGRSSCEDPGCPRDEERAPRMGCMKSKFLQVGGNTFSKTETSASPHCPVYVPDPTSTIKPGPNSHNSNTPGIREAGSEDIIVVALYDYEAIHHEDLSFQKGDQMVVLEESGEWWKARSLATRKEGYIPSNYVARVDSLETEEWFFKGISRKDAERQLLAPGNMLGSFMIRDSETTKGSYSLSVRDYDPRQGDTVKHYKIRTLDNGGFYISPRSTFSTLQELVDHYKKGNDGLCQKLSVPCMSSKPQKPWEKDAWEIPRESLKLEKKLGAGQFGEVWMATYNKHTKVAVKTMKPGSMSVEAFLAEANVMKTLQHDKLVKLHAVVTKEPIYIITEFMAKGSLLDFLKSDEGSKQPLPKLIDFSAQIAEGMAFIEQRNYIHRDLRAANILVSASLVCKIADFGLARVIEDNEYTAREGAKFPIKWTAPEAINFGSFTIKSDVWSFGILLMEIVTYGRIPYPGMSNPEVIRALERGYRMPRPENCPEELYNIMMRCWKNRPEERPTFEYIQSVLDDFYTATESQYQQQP
Regarding `CC(C)(C)OC(=O)NCCCCCC(=O)N/N=C/c1coc2ccccc2c1=O`, the inhibition was 76.3% (active).
Then `Cc1ccc2nc(S(=O)(=O)O)[nH]c2c1`, with -5.86%.
Take `COC(=O)COc1ccc2oc(=O)cc(C)c2c1`: the inhibition was 1.26%.
Regarding `COc1ccc(C(=O)O/N=C(\N)Cc2ccc(Cl)cc2Cl)cc1OC`, the inhibition is 3.19%.
Then `CS(=O)(=O)N(CC(=O)N1CCN(Cc2ccccc2)CC1)c1ccc2c(c1)OCCO2`, with 1.45%; and `COc1c(O)cc2oc(-c3ccc(O)c(O)c3)cc(=O)c2c1O`, with 97.3% (active).
As for `Cc1ccc2nc(-c3ccccc3)cc(C(=O)O)c2c1`, the figure is 3.19%.
As for `COc1cccc(C2Nc3cccc4cccc(c34)N2)c1`, the inhibition is 21.8%.
`Cc1c(CCOC(=O)CC23CC4CC(CC(C)(C4)C2)C3)sc[n+]1Cc1ccc([N+](=O)[O-])cc1`: the inhibition was 6.69%.
Regarding `COc1ccc2oc(=O)c(C(=O)N3CCCC3)cc2c1`, the inhibition is 22%.
On to `Cc1nc2nc(SCC(=O)c3ccccc3)[nH]c2cc1Br`, for which the inhibition was 16.2%.
Consider `O=C(Cc1c(O)c2ccccc2[nH]c1=O)NCc1ccccc1`, for which the inhibition is 2.47%.
For `Cc1sc2c(c1C)c(=O)n(-c1ccccc1)c(=O)n2CC(=O)NCC1CCCO1` (centres undefined), the inhibition was -19.9%.
In the case of `O=[N+]([O-])C(=c1ccc2c(c1)N1C3=C(CCCC3)CC3CCCCC31N=2)[N+](=O)[O-]` (centres undefined), the inhibition was 73% (active).
`CC1CCCN(CCOCCOc2ccccc2-c2ccccc2)C1` (centres undefined): the inhibition was 0.832%.
Take `Cc1ccc(CN(C)CC(=O)Nc2cccc([N+](=O)[O-])c2)o1`: the inhibition was -2.63%.
Regarding `O=C(CSc1cccc2cccnc12)N/N=C/c1cccnc1`, the inhibition is 51.3% (active).
As for `CC(=O)Nc1ccc(OCCC[n+]2cccc(C(=O)[O-])c2)cc1`, the figure is 12%; as for `Brc1ccc(CSc2ccc(-c3ccco3)nn2)cc1`, 22.4%; as for `Cc1ccc2nc(-c3cccc(Br)c3)cc(C(=O)Nn3cnnc3)c2c1`, -7.45%.
As to `Cc1ccc(/C=C/C(=O)Nc2ccc([N+](=O)[O-])c(NC(=O)/C=C/c3ccc(C)o3)c2)o1`, the inhibition is 79.2% (active).
Consider `C=CCOc1c2ccc(C(=O)N(CC)c3ccc(OC)cc3)cc2nn1C`, for which the inhibition is -0.652%.
Then `CCOc1ccccc1NC(=O)c1cc(S(=O)(=O)N2CCC3(CC2)OCCO3)ccc1F`, with 2.23%; and `CC(C)n1c(CN2CCN(Cc3ccccc3)CC2)nc2ccccc21`, with 5.34%; and `C=C(C)COc1ccc(-c2n[nH]c(C)c2-c2ccccc2OC)c(O)c1`, with 12.1%.
Take `Cc1cc(-c2csc(N)n2)c(C)n1-c1ccccc1`: the inhibition is 7.5%.
Consider `C=CCn1c(=N)n(CC(O)COc2ccc(OC)cc2)c2ccccc21` (centres undefined), for which the inhibition is 16%.
In the case of `CCOc1ccccc1Oc1cn[nH]c1-c1ccc(OC)cc1O`, the inhibition was 26.3%.
As for `O=C(Nc1ccc(S(=O)(=O)Nc2nccs2)cc1)c1cc(-c2ccncc2)nc2ccccc12`, the figure is 75% (active); as for `COc1ccc(Cl)cc1S(=O)(=O)N1CCC(O)(c2ccc(Cl)cc2)CC1`, 3.69%; as for `Cc1ccc(N(CC(=O)Nc2cc(C)cc(C)c2)S(=O)(=O)c2cccc3nonc23)cc1`, 2.67%.
Take `CCCCN(CCCC)CC(O)Cn1c2ccccc2c(=O)c2ccccc21` (centres undefined): the inhibition was 119% (active).
For `Cc1ccc(C)c(SCc2nc3sc(C(=O)O)c(C)c3c(=O)[nH]2)c1`, the inhibition is 30.6%.
As for `CCOc1ccc(-c2n[nH]c(C)c2-c2ccccn2)c(O)c1`, the figure is -15.5%; as for `Cc1c(-c2cccc(Cl)c2)nc2ccccc2c1C(=O)OCC(=O)N(C)C1CCS(=O)(=O)C1` (centres undefined), -3.32%; as for `O=C(NCc1csc(-c2cccs2)n1)C1CC1`, -1.15%.
As for `CCc1nnc(NC(=O)/C=C/c2ccc(C)o2)s1`, the inhibition was 2.58%.
Regarding `Cc1ccc(NC(=S)N2CCCC(c3ccccc3)=N2)cc1`, the inhibition is -10%.
Then `COC(=O)Cc1cc(=O)oc2c(C)c(O)ccc12`, with 58.3% (active); and `COc1ccc(NC(=O)COc2ccc(C(=O)OCC(=O)N(C)C3CCS(=O)(=O)C3)cc2OC)cc1` (centres undefined), with -34.5%.
As for `CCc1ccc(CNC(=O)C2CCCN(c3nc4ccccc4o3)C2)cc1` (centres undefined), the inhibition is -20.1%.
Then `CC(C)Oc1ccc(C(=O)NC(C)(C)CO)cc1`, with 4.72%; and `O=C(OCC1O[C@@H](OC(=O)c2cc(O)c(O)c(O)c2)[C@@H](OC(=O)c2cc(O)c(O)c(O)c2)[C@@H](OC(=O)c2cc(O)c(O)c(O)c2)[C@@H]1OC(=O)c1cc(O)c(O)c(O)c1)c1cc(O)c(O)c(O)c1` (some centres undefined), with 97.6% (active); and `CC(C)OC(=O)Cn1nc(C(F)(F)F)c2c1CCCC2`, with 22.4%.
As for `CCn1c(NC(=O)c2ccccc2)c(-c2cccs2)c(=O)c2ccccc21`, the figure is -2.03%; as for `COc1ccc(CCNCC(O)Cn2ccc3ccccc32)cc1OC` (centres undefined), 37.4%.
For `FC(F)(F)c1ccc(CN2C[C@@H]3C(c4ccccc4)C4(c5ccccc5)CC3(C4)[C@H]2c2ccccc2)cc1` (some centres undefined), the inhibition is 17.4%.
In the case of `CC(CNc1ccc([N+](=O)[O-])c2cccnc12)Nc1c([N+](=O)[O-])cc(C(F)(F)F)cc1[N+](=O)[O-]` (centres undefined), the inhibition was -2.43%.
Regarding `COc1ccccc1N=Cc1c(O)c2ccccc2oc1=O`, the inhibition is 0.48%.
Take `COc1cc(N=Cc2c(O)[nH]c3ccccc23)cc(OC)c1OC`: the inhibition was 34.4%.
Take `Cc1cc(/C=N/n2cnnc2)c(C)n1-c1cccc(C(=O)O)c1`: the inhibition is -0.934%.
As for `Cc1onc(C(=O)NN)c1C(=O)N1CCN(C(c2ccccc2)c2ccccc2)CC1`, the inhibition was 16.6%.
With `Cc1c(Cc2ccccc2)c(=O)oc2cc(OCC(N)=O)ccc12`, the inhibition was 28.6%.
As for `Cc1ccc(CSc2nnc(-c3cnccn3)n2C)cc1`, the figure is 20.9%; as for `CCn1c(=N)c(S(=O)(=O)c2ccc(F)cc2)cc2c(=O)n3ccccc3nc21`, 11.1%.
As for `COc1cccc(CN(C)CC(=O)Nc2ccccc2C(=O)Nc2ccccc2)c1`, the figure is 4.04%; as for `Cc1[nH]nc(-c2ccc(OCc3cnn(-c4ccccc4)c3)cc2O)c1Oc1ccc(Cl)cc1`, 0.631%; as for `O=C1Oc2ccccc2C(=O)/C1=C/c1ccccc1O`, 80.6% (active).
On to `OCCCNc1nccc(-c2cc(Nc3cccc(Cl)c3)ncn2)n1`, for which the inhibition is 17.4%.

Values taken from PubChem BioAssay AID463187 (University of Pittsburgh Molecular Library Screening Center, 2010).
